Source: PubChem BioAssay
Unmarked numbers belong to inactive results. For some assays here: Entries with a potency or affinity are not part of this list. Calls of active or inactive are those of the source. Unless noted, the rule behind the calls is not given here.

How the values were obtained:
[1] = antimalarial activity against Dd2 strain (AID 2302;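 active = growth inhibition above 50% at the single 2 µM test dose, taken to imply half-maximal potency below 2 µM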;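 note: 0% = DMSO untreated growth and 100% = chloroquine plus artemisinin killed control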); details: P. falciparum Dd2 in RBCs, LDH growth readout, 72 h; at 2 µM; active compounds read high
[2] = HepG2 cytotoxicity, primary screen, cytotoxicity control for P. falciparum antimalarial project, cell-based, ATP luminescence (AID 2303;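 active = inhibition above 50%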;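 note: 0% = DMSO wells and 100% = digitonin-killed cells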); details: HepG2 viability, 24-48 h, at 10 µM, active compounds read high
[3] = molecular target: L-lactate dehydrogenase (Plasmodium falciparum (isolate CDC / Honduras)) (UniProt Q27743); test: PfLDH activity inhibition – cell lysate, 3D7 strain, counter-screen for P. falciparum growth inhibition project (AID 2304);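 note: 0% = vehicle and 100% = reference inhibitor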; details: P. falciparum 3D7 crude extract, LDH APAD/NBT absorbance; at 2 µM; active compounds read high
Sequence of L-lactate dehydrogenase (Plasmodium falciparum (isolate CDC / Honduras)) (Q27743 whole entry, looked up): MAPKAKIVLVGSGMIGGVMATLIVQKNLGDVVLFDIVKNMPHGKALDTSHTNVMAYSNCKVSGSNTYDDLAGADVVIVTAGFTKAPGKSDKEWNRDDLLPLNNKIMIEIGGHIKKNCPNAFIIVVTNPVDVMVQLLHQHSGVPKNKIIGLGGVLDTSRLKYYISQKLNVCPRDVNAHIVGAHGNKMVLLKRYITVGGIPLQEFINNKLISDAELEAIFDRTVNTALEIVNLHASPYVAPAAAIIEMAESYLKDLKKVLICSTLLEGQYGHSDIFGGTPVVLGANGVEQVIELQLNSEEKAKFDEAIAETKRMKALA

[4] = inhibition of 3D7 malaria parasite growth – strain 3D7 (AID 2306);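 note: 0% = DMSO wells and 100% = chloroquine plus artemisinin control wells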; details: P. falciparum 3D7 erythrocytic growth, LDH absorbance, 72 h; at 2 µM; active compounds read high
[5] = molecular target: Calcium-dependent protein kinase 1 (Plasmodium falciparum (isolate 3D7)) (UniProt P62344); test: PfCDPK1 kinase inhibitors, biochemical, TCAMS library (AID 1159585; cut-off not given, nearly all actives have IC50 up to about 0.98 µM;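 note: inhibitors leave more ATP so luminescence rises with inhibition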); details: recombinant PfCDPK1, Kinase-Glo ATP depletion luminescence
Sequence of Calcium-dependent protein kinase 1 (Plasmodium falciparum (isolate 3D7)) (P62344 whole entry, looked up): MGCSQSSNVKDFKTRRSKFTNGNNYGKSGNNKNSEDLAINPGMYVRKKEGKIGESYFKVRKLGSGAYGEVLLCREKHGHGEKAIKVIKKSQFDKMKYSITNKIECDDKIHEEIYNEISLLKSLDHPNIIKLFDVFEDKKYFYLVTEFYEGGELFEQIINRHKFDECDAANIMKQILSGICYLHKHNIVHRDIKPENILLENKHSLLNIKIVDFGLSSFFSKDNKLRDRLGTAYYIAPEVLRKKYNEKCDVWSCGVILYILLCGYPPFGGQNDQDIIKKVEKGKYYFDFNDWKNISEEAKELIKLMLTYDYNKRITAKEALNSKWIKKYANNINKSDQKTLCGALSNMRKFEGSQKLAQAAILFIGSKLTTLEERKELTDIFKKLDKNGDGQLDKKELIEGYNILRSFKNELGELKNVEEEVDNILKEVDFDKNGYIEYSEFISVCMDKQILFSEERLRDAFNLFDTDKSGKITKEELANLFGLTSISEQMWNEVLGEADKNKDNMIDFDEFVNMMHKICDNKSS

[6] = molecular target: Plasmodium falciparum protein kinase 6 (PK6, PF3D7_1337100) (UniProt Q8IDW1); test: PfPK6 kinase inhibitors, biochemical, TCAMS library (AID 1159586); details: recombinant PfPK6, Kinase-Glo ATP depletion luminescence
Sequence of Plasmodium falciparum protein kinase 6 (PK6, PF3D7_1337100) (Q8IDW1 1-305): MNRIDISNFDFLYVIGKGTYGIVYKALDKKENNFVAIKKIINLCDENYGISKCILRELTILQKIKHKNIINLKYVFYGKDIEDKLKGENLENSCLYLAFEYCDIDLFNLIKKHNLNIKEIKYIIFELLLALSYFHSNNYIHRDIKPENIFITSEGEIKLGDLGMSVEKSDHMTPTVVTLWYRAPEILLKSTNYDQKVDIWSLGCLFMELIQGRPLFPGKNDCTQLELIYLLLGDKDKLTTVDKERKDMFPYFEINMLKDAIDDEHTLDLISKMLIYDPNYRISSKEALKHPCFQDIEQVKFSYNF

[7] = molecular target: Protein kinase 7 (PK7), Plasmodium falciparum 3D7 (PF3D7_0213400) (UniProt Q7YTF7); test: inhibition of Plasmodium PK7 catalytic activity – biochemical, TCAMS antimalarial set, Kinase-Glo luminescence (AID 1159587); details: recombinant PfPK7, Kinase-Glo ATP depletion luminescence
Sequence of Protein kinase 7 (PK7), Plasmodium falciparum 3D7 (PF3D7_0213400) (Q7YTF7 1-343): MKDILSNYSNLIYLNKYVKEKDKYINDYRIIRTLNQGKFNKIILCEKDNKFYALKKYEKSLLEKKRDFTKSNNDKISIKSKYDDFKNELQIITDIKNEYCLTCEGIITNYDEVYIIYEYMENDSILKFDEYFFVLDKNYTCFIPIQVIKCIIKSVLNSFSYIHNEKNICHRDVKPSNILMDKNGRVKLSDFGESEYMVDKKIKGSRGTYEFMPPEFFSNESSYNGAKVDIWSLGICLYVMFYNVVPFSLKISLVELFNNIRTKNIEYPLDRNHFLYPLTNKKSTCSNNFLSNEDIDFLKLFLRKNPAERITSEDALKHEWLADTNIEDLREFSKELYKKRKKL

[8] = molecular target: Calcium-dependent protein kinase 4 (Plasmodium falciparum (isolate 3D7)) (UniProt Q8IBS5); test: PfCDPK4 kinase inhibitors, biochemical, TCAMS library (AID 1159588; cut-off not given, nearly all actives have IC50 up to about 0.91 µM); details: recombinant PfCDPK4, Kinase-Glo ATP depletion luminescence
Sequence of Calcium-dependent protein kinase 4 (Plasmodium falciparum (isolate 3D7)) (Q8IBS5 whole entry, looked up): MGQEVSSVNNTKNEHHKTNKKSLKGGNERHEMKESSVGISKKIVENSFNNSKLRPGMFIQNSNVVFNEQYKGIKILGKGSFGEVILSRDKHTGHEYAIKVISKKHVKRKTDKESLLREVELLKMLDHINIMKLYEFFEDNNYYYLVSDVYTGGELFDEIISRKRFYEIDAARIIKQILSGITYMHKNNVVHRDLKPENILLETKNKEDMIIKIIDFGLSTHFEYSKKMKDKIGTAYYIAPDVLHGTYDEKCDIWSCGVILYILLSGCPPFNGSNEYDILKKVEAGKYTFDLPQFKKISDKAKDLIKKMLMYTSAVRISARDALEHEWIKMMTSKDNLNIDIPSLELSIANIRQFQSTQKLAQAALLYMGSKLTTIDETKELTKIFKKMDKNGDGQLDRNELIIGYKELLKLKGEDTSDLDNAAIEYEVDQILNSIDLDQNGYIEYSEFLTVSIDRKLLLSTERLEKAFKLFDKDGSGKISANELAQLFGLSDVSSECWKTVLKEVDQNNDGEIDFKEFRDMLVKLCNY

| SMILES | growth inhibition [1] | inhibition [2] | inhibition [3] [%] | growth inhibition [4] | outcome [5] | outcome [6] | outcome [7] | outcome [8] |
| --- | --- | --- | --- | --- | --- | --- | --- | --- |
| O=C(Nc1ccc(OC2CCN(Cc3ccc(F)cc3)C2)c(Cl)c1)c1ccsc1 (stereo not given) | 95% (active) | 26% | -3 | 98% (active) | inactive | inactive | inactive | inactive |
| c1ccc(-c2cc(NCCCn3ccnc3)nc(-c3cccnc3)n2)cc1 | 6% | 15% | 0 | 84% (active) | inactive | inactive | inactive | inactive |
| Cc1ccccc1CNc1noc(-c2sccc2Br)n1 | 88% (active) | -2% | -3 | 99% (active) | inactive | inactive | inactive | inactive |
| O=C(NC1CC1)c1ccc(N2CCC(Cc3ccccc3)CC2)c([N+](=O)[O-])c1 | 83% (active) | 12% | -1 | 96% (active) | inactive | inactive | inactive | inactive |
| Cc1cccc2[nH]c(-c3ccc(-c4ccc(CN5CCN(CCN6CCOCC6)CC5)cc4)s3)nc12 | 99% (active) | 41% | 3 | 100% (active) | inactive | inactive | inactive | inactive |
| O=C(Nc1cccc(C(F)(F)F)c1)NC1CCN(c2ccnc3cc(Cl)ccc23)CC1 | 47% | 13% | -2 | 101% (active) | inactive | inactive | inactive | inactive |
| COc1ccccc1CNC(=O)c1cc(OC)c(OC)cc1NC(=O)c1cccs1 | 71% (active) | 12% | 3 | 88% (active) | inactive | inactive | inactive | inactive |
| CCCN(CCC)CCCN(CCCN(CCC)CCC)c1cc(C)nc(Nc2ccc(Cl)cc2)n1 | 101% (active) | 34% | -6 | 101% (active) | inactive | inactive | inactive | inactive |
| Cn1c(N)c(N=O)c(=O)[nH]c1=O | 82% (active) | 58% (active) | 0 | 97% (active) | inactive | inactive | inactive | inactive |
| Cc1ccc(NC(=O)c2ccc3ncccc3c2)cc1OC1CCN(C(C)C)C1 (stereo not given) | 37% | 12% | 1 | 95% (active) | inactive | inactive | inactive | inactive |
| Cc1cc(Nc2nc(NCc3cccnc3)nc3ccccc23)n[nH]1 | 33% | 11% | 1 | 101% (active) | inactive | inactive | inactive | inactive |
| CC(C)(C)c1ccc2oc(=O)n(C3CCN(C(=O)c4ccc([N+](=O)[O-])o4)CC3)c2c1 | 87% (active) | -8% | -2 | 94% (active) | inactive | inactive | inactive | inactive |
| COc1ccc(CCn2c(=N)c(C(=O)NCc3ccccc3)cc3c(=O)n4cccc(C)c4nc32)cc1 | 37% | 29% | -3 | 102% (active) | inactive | inactive | inactive | inactive |
| CC(CCc1ccccc1)NCC(O)c1cccc(C(F)(F)F)c1 (stereo not given) | 98% (active) | 18% | 4 | 99% (active) | inactive | inactive | inactive | inactive |
| CCCCCCCCn1c2c(c(=N)c3c1CCC3)CCCC2 | 100% (active) | 57% (active) | 2 | 101% (active) | inactive | inactive | inactive | inactive |
| COc1ccc(CN2CCCN(Cc3cccc(C(=O)Nc4ccc(C)c(F)c4)c3)CC2)cc1 | 10% | 49% | -3 | 83% (active) | inactive | inactive | inactive | inactive |
| CN(C)CCOc1cc(NC(=O)c2ccc(-c3ccc(Cl)cc3Cl)cc2)ccc1-c1ccccc1 | 26% | 45% | -4 | 98% (active) | inactive | inactive | inactive | inactive |
| COc1cc(NC(=O)c2ccc(-c3ccc(C(C)=O)cc3)s2)ccc1OCCN1CCCC1 | 63% (active) | 31% | 3 | 100% (active) | inactive | inactive | inactive | inactive |
| N#Cc1ccc(-c2ccc(C(=O)NC3CCN(CCN4CCC(c5cn(CCOC6CCCCO6)c6ccccc56)CC4)CC3)cc2)cc1 (stereo not given) | 86% (active) | 48% | 2 | 99% (active) | inactive | inactive | inactive | inactive |
| COc1cc2c(cc1S(=O)(=O)c1ccc(OCc3ccc(Cl)cc3)cc1)CCN(Cc1ccc(NC(C)=O)s1)CC2 | -3% | 3% | -2 | 89% (active) | inactive | inactive | inactive | inactive |

| SMILES | growth inhibition [1] | inhibition [2] | inhibition [3] [%] | growth inhibition [4] | outcome [5] | outcome [6] | outcome [7] | outcome [8] |
| --- | --- | --- | --- | --- | --- | --- | --- | --- |
| CS(=O)(=O)NCCCNCc1cccc(-c2ccc(-c3nc4ccccc4[nH]3)s2)c1 | -1% | 24% | 6 | 90% (active) | inactive | inactive | inactive | inactive |
| COc1ccc(-c2ccc(Nc3cccc(S(=O)(=O)CCN4CCC(CCN(C)C)CC4)c3)nc2)cn1 | 9% | 44% | 3 | 100% (active) | inactive | inactive | inactive | inactive |
| CCOc1ccc2c(NN=Cc3cc(OC)c(OC)c(OC)c3)cc(C)nc2c1 | 99% (active) | 18% | -4 | 101% (active) | inactive | inactive | inactive | inactive |
| CN(C)c1ccc(NC(=O)Nc2ccnc3ccc(Br)cc23)cc1 | 21% | -5% | 6 | 91% (active) | inactive | inactive | inactive | inactive |
| Cc1cccc2[nH]c(-c3cccc(-c4cccc(NC(=O)NCc5cccc(F)c5)c4)c3)nc12 | 32% | 11% | -2 | 98% (active) | inactive | inactive | inactive | inactive |
| COc1ccc(Cl)cc1N1CCN(CCCNC(=O)c2ccc(-c3nc4cc(Cl)c(F)cc4[nH]3)s2)CC1 | 98% (active) | 12% | 4 | 101% (active) | inactive | inactive | inactive | inactive |
| C=CCc1cc(Cc2cnc(N)nc2N)cc(CCC)c1O | 2% | 54% (active) | -1 | 90% (active) | inactive | inactive | inactive | inactive |
| CCOc1ncccc1CN1CCC(N2CCc3cc(NC(=O)c4cc(C)on4)ccc32)C1 (stereo not given) | 96% (active) | -3% | -1 | 89% (active) | inactive | inactive | inactive | inactive |
| O=S(=O)(NCCN1CCCC1)c1ccc(-c2ccc(CNCc3ccsc3)cc2)cc1 | 36% | 44% | -5 | 95% (active) | inactive | inactive | inactive | inactive |
| O=C(c1cc(-c2cccs2)[nH]n1)N1CCN(S(=O)(=O)c2ccc(Cl)s2)CC1 | 80% (active) | 20% | 1 | 84% (active) | inactive | inactive | inactive | inactive |
| O=C(NCCCCN1CCC(c2ccc3ccccc3c2O)CC1)c1ccc(NC(=O)c2ccc(Cl)cc2)cc1 | 89% (active) | 34% | 3 | 101% (active) | inactive | inactive | inactive | inactive |
| CCCc1cc(C(=O)N[C@@H](Cc2ccccc2)[C@H](O)CNC(C)C)c(F)c(N2CCCC2=O)c1 | 22% | -2% | 0 | 90% (active) | inactive | inactive | inactive | inactive |
| O=C(/C=C/c1ccc(F)cc1)NC1CCC(CCN2CCc3ccccc3CC2)CC1 (stereo not given) | 36% | 27% | 4 | 91% (active) | inactive | inactive | inactive | inactive |
| Cc1ccc(C)c(NC(=O)NC2CCN(c3ccnc(Nc4ccc(F)cc4)n3)C2)c1 (stereo not given) | 74% (active) | -2% | -3 | 100% (active) | inactive | inactive | inactive | inactive |
| CN(C)Cc1ccc(-c2ccc(NC(=O)c3ccc4c(=O)n(Cc5ccoc5)cnc4c3)cc2)cc1 | 16% | 32% | 3 | 80% (active) | inactive | inactive | inactive | inactive |
| O=C(C=NO)Nc1ccccc1[N+](=O)[O-] | -2% | -14% | -2 | 99% (active) | inactive | inactive | inactive | inactive |
| CCCCSc1nc2c(c(=O)n1Cc1ccco1)C1(CCCCC1)Cc1ccccc1-2 | 78% (active) | 13% | 2 | 96% (active) | inactive | inactive | inactive | inactive |
| O=C(NC(=S)Nc1cc(C(F)(F)F)cc(C(F)(F)F)c1)c1ccc(Cl)cc1 | 99% (active) | 31% | 0 | 96% (active) | inactive | inactive | inactive | inactive |
| Cc1ccc(C(C)C)cc1CON1C(N)=NC(N)=NC1(C)C | 92% (active) | 66% (active) | -3 | 94% (active) | inactive | inactive | inactive | inactive |
| COc1ccc2c(NN=Cc3cccc([N+](=O)[O-])c3)ccnc2c1 | 99% (active) | -10% | 5 | 101% (active) | inactive | inactive | inactive | inactive |
